D1 agonist – activates the human D1 dopamine receptor | P21728 | 360,000 compounds, 1% hits | activation, % at 2 µM | HEK293 T-REx D1 cells, calcium flux, agonist mode
Target sequence (P21728 whole entry, looked up): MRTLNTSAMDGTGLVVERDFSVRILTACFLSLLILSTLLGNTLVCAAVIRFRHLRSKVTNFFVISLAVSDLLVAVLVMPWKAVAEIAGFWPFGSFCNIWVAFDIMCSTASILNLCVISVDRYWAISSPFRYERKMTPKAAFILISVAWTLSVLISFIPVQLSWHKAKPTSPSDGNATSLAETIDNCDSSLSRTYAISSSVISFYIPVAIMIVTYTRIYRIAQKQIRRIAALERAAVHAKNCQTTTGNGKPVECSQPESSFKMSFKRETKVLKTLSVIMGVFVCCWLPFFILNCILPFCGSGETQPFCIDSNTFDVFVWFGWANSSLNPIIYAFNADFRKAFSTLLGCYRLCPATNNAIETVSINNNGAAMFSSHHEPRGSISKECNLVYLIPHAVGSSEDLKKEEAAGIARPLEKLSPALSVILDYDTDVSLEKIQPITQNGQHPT
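Tetracycline-induced HEK293 TREx D1 cells, force-coupled to calcium signalling, were dye-loaded with a no-wash calcium kit. Compound was pin-added after a 10 s baseline. Fluorescence was read kinetically at 1 cycle/s for 180 s, with calcium rises flagged as agonism.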
TRHR agonist – activates the human TRH receptor; P34981; TRHR cells, calcium flux fluo-8, FDSS agonist mode; activation, % at 2 µM; 360,000 compounds, 0.18% hits; AID 493084
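TRHR-expressing cells loaded with fluo-8 calcium dye; 23 nL library compound pin-transferred, kinetic FDSS fluorescence (Ex 480/Em 530) recorded about 180 s for agonist-induced calcium release, before a 10 nM TRH EC20 addition for potentiator mode.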
D1 antagonist – antagonists of human D1 dopamine receptor; activity change, negative = inhibition, % at 10 µM; 360,000 compounds, 3.2% hits; P21728; HEK293 TREx D1 cells, calcium flux, dopamine EC80; stronger effect = lower value; in the data active = activity change below about -30%
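Calcium flux readout: force-coupled, inducible Hek293 Trex D1 line, cells induced overnight at 30 C with tetracycline, dye-loaded 30–90 min at RT. Antagonism scored against EC80 dopamine challenge given 180 s after compound.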
D1 PAM – potentiators of human D1 dopamine receptor; P21728; HEK293 TREx D1 cells, calcium flux, dopamine EC20 potentiation; potentiation, % at 10 µM; 360,000 compounds, 0.036% hits; AID 504651; in the data active = potentiation above about 30%
TRHR PAM – allosteric enhancers of human TRH receptor; P34981; TRHR cells, fluo-8 calcium fluorescence, EC20 TRH enhancement; enhancement, % at 2 µM; 360,000 compounds, 0.66% hits; AID 493056; in the data active = enhancement above about 30%
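TRHR-expressing cells loaded with fluo-8 calcium dye were read kinetically (ex 480/em 530) during compound addition, then stimulated with an EC20 of TRH (10 nM final). Enhancement of the Gq-mediated intracellular calcium response was scored.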
A number is an active result. In the library only some 4.7% were active in any assay of this set; here they are far more common. Cut-off read from the data, not from the text of the source, unless noted: active = activation above about 30%; inactive = the rest.

`CN(C)c1cccc(C(=O)N2CCC(c3c[nH]c4ccccc34)(c3c[nH]c4ccccc34)CC2)c1` gave D1 agonist inactive, TRHR agonist inactive, D1 antagonist inactive, D1 PAM inactive and TRHR PAM inactive.
Screening COC(=O)c1ccc(Cn2c(=O)cc(C)c3c(C)nn(C)c32)cc1 returned D1 agonist inactive, TRHR agonist inactive, D1 antagonist inactive, D1 PAM inactive and TRHR PAM inactive.
CC(=O)N(/N=C1\Sc2ccccc2C1=O)c1ccccc1C was read as D1 agonist inactive, TRHR agonist inactive, D1 antagonist inactive, D1 PAM inactive and TRHR PAM inactive.
`OC(COc1ccc(Br)cc1)CN1CCN(c2ccccc2)CC1` (stereo not given) gave D1 agonist inactive, TRHR agonist inactive, D1 antagonist -46, D1 PAM inactive and TRHR PAM inactive.
Screening O=C1C(Cl)=C(NCCN2CCCCC2)C(=O)c2ccccc21 returned D1 agonist inactive, TRHR agonist inactive, D1 antagonist inactive, D1 PAM inactive and TRHR PAM inactive.
Cn1cc(C=C2C(=O)OC3(CCCCC3)OC2=O)c2ccccc21 was read as D1 agonist inactive, TRHR agonist inactive, D1 antagonist -30, D1 PAM inactive and TRHR PAM inactive.
Screening COCCC1CCCCN1C(=O)c1cc(COc2cccc(C(C)=O)c2)on1 (stereo not given) returned D1 agonist inactive, TRHR agonist inactive, D1 antagonist -49, D1 PAM inactive and TRHR PAM inactive.
Screening C=CCNC(=O)c1onc(CSc2ccccn2)c1C(=O)NCC=C returned D1 agonist inactive, TRHR agonist inactive, D1 antagonist -60, D1 PAM inactive and TRHR PAM inactive.
Screening CCN(CC)S(=O)(=O)c1ccc(C(=O)N2CCN(CCN3C(=O)c4cccc5cccc(c45)C3=O)CC2)cc1 returned D1 agonist inactive, TRHR agonist inactive, D1 antagonist inactive, D1 PAM inactive and TRHR PAM inactive.
`O=C(Nc1ccc(Cc2ccncc2)cc1)c1ccc(S(=O)(=O)N2CCCC2)cc1` gave D1 agonist inactive, TRHR agonist inactive, D1 antagonist -39, D1 PAM inactive and TRHR PAM inactive.
NC(=O)c1c(NC(=O)c2cnccn2)sc2c1CCCC2 was read as D1 agonist inactive, TRHR agonist inactive, D1 antagonist inactive, D1 PAM inactive and TRHR PAM inactive.
CCCn1c(COc2ccc(C(=O)O)cc2)nc2ccccc21 was read as D1 agonist inactive, TRHR agonist inactive, D1 antagonist inactive, D1 PAM inactive and TRHR PAM inactive.
`Cc1cccc(C)c1NC(=O)C1CCCN1S(=O)(=O)c1cccc2nsnc12` (stereo not given) gave D1 agonist inactive, TRHR agonist inactive, D1 antagonist inactive, D1 PAM inactive and TRHR PAM inactive.
Screening Clc1ccc(OCCCn2cncn2)cc1Cl returned D1 agonist 56, TRHR agonist inactive, D1 antagonist inactive, D1 PAM inactive and TRHR PAM inactive.
`CCc1ccc(S(=O)(=O)c2nnn3c2nc(N2CCOCC2)c2sccc23)cc1` gave D1 agonist inactive, TRHR agonist inactive, D1 antagonist inactive, D1 PAM inactive and TRHR PAM inactive.
For Cc1n[nH]c(C)c1CCN(C)C(=O)C1CCC(=O)N(CC2CCCCC2)C1 (stereo not given) the results were D1 agonist inactive, TRHR agonist inactive, D1 antagonist inactive, D1 PAM inactive and TRHR PAM inactive.
`NS(=O)(=O)c1cc(C(=O)NC2CCSc3ccccc32)ccc1Cl` (stereo not given) gave D1 agonist inactive, TRHR agonist inactive, D1 antagonist inactive, D1 PAM inactive and TRHR PAM inactive.
For CC1CC1C(=O)OCc1cc(=O)n2cc(Br)ccc2n1 (stereo not given) the results were D1 agonist inactive, TRHR agonist inactive, D1 antagonist inactive, D1 PAM inactive and TRHR PAM 34.
Screening COc1cc(C)nc(NCc2ccccc2)n1 returned D1 agonist inactive, TRHR agonist inactive, D1 antagonist inactive, D1 PAM inactive and TRHR PAM inactive.
For Cn1c(=O)c(NC2CCCCC2)c2c3c(cccc31)C(=O)c1ccccc1-2 the results were D1 agonist 454.8, TRHR agonist 218.9, D1 antagonist -68.0, D1 PAM inactive and TRHR PAM inactive.

Bioassay records from PubChem.
